Test results: ChEMBL document CHEMBL3988442, “University of Dundee, Small-Polar-MMV Screening Library” (2021)

Legend:
[1] = molecular target: T1, Aspartate--tRNA(Asp/Asn) ligase (Mycobacterium tuberculosis (strain ATCC 25618 / H37Rv)) (UniProt P9WFW3); assay: Assay for Asp RNA synthetase-1 from Mycobacterium tuberculosis; type: functional; parameters: scale not given: direction of the effect not stated beside the values; conditions: 30 µM; note: in the data most compounds retested in dose-response had high values
T1 sequence (whole entry): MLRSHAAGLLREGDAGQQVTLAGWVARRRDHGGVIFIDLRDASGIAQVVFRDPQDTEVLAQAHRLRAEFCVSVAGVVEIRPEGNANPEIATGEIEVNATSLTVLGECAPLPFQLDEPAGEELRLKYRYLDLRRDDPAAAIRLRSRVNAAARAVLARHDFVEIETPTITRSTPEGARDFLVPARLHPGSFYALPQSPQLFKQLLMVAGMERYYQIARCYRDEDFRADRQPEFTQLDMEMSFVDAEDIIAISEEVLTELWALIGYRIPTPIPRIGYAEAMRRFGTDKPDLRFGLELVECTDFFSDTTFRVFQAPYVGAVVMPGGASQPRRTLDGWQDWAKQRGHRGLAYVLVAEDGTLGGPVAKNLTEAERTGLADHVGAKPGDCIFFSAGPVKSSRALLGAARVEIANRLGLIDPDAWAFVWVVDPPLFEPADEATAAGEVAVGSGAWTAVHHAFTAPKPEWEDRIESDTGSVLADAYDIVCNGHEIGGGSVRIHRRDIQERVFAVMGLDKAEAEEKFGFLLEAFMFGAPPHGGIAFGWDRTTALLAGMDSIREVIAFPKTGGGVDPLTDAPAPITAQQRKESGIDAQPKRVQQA

[2] = molecular target: Shiga toxin 2 (Escherichia coli O157:H7) (UniProt P09385+P09386); assay: E. coli 0.157:H7 Shiga Toxin SOP - stx2 screening assay; type: functional; parameters: scale not given: direction of the effect not stated beside the values; conditions: 30 µM

Row | SMILES | Percent Effect [1] | Percent Effect [2]
1 | CN(CCCc1ccccc1)Cc1nc2c(cnn2C)c(=O)[nH]1 | 1.38% | 28.4%
2 | Cn1ccc(C(=O)NC2CCC23CCN(C(=O)N2CCCC2)CC3)c1 (centres undefined) | -3.32% | -4.99%
3 | Cc1ccc(C(=O)N2CCO[C@H]3[C@@H](OCc4ccccn4)CC[C@@H]32)o1 | 6.63% | -6.16%
4 | Cc1ccc2c(c1)OCCCC2NCc1nnc2n1CCCCC2 (centres undefined) | -4.58% | 3.72%
5 | CNC(=O)Nc1cc(-c2ccccc2C)nn1CCO | 10.9% | -22%
6 | Cn1cnc2c1C(COCC1CC1)CN(Cc1ccsc1)C2 (centres undefined) | 5.14% | -1.62%
7 | Cc1noc2ncc(C(=O)N3CCCC3c3cnn(C)c3)cc12 (centres undefined) | 3.4% | -3.42%
8 | CCc1nc(CN2CCCN(C(=O)COCC3CC3)CC2)cs1 | -3.19% | -49.1%
9 | Cc1ccc(Cl)cc1C(=O)N1CCC2(CC1)c1ccccc1[C@@H](N)[C@@H]2O | -0.814% | -5.92%
10 | Cc1ccc(OCC(=O)NS(=O)(=O)c2c(C)noc2C)cc1C | -4.32% | -54.6%
11 | Cn1ccnc1CN1CCN(CCOc2ccccc2C#N)CC1 | -0.506% | 16.8%
12 | Cc1cc(CN(C)C(=O)c2ccc(C(F)(F)F)nc2)no1 | -0.926% | -2.99%
13 | O=C(C[C@@H]1COC[C@H]2CN(Cc3ccc(F)cc3)C[C@@H]12)N1CCOCC1 | 2.03% | -38.2%
14 | CC(C)COC(C)C(=O)NCc1ccc(OC(C)C)nc1 (centres undefined) | 1.79% | 9.54%
15 | COc1ccc(OC)c(C(C)Nc2nc3c(C)nn(C)c3c(=O)n2C)c1 (centres undefined) | 4.76% | -69.5%
16 | CCC(=O)N1CCCC1c1nccnc1Nc1ncccn1 (centres undefined) | 1.12% | 2.75%
17 | N#Cc1cccnc1NCCNC(=O)N1CCCSCC1 | 0.546% | 12.8%
